The text below walks through data of PubChem BioAssay AID2283149 (EPA ToxCast).

Inconclusive results are not listed. The source made the active and inactive calls. How the source made its calls: active means hit-call score of the fitted dose curve at least 0.9, where 1 is the maximum; inconclusive means response in the unintended direction; inactive means score below 0.9.

human Casein Kinase 1-alpha (CK1a), CSNK1A1 (gene 1452), sequence (P48729 whole entry, looked up): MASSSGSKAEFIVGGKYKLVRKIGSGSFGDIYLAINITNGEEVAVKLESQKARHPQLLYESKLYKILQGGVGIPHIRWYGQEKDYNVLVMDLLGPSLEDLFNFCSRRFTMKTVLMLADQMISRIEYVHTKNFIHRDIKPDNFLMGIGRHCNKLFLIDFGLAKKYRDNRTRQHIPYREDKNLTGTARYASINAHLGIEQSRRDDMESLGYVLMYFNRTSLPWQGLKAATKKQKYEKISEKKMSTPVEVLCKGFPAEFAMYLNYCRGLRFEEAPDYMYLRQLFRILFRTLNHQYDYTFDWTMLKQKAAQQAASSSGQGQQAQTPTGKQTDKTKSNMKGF

This test addresses human Casein Kinase 1-alpha (CK1a), CSNK1A1 (gene 1452) (UniProt P48729). Nature of the test: NVS_ENZ_hCK1a: NovaScreen (NVS) Enzymatic Assay for human Casein Kinase 1-alpha (CK1a). The protocol:
NVS_ENZ_hCK1a is a biochemical, single-readout assay that uses extracted gene-proteins in a cell-free assay. Measurements were taken 1 hour after chemical dosing in a 384-well plate.NVS_ENZ_hCK1a is one of one assay component(s) measured or calculated from the NVS_ENZ_hCK1a assay. It is designed to make measurements of enzyme activity, a form of enzyme reporter, as detected with fluorescence intensity signals by Fluorescence and electrophoretic mobility shift technology.Data from the assay component NVS_ENZ_hCK1a was analyzed into 1 assay endpoint. This assay endpoint, NVS_ENZ_hCK1a, was analyzed in the positive analysis fitting direction relative to DMSO as the negative control and baseline of activity. Using a type of enzyme reporter, loss-of-signal activity can be used to understand changes in the enzymatic activity as they relate to the gene CSNK1A1. Furthermore, this assay endpoint can be referred to as a primary readout, because this assay has produced multiple assay endpoints where this one serves a enzymatic activity function. To generalize the intended target to other relatable targets, this assay endpoint is annotated to the kinase intended target family, where the subfamily is serine/threonine kinase.
Binding assays used specific radioligands (tritiated, iodinated) with non-radioactive competitive displacement ligands in agonist or antagonist protocols (as indicated) and various reference compounds and inhibitors to titrate specific binding to receptors and transporters. Most enzyme assays (CYPs, kinases, phosphatases, proteases, HDACs) used recombinant protein and specific substrates (fluorescence mostly, some colorimetric and radioactive) and inhibitors, followed by a biochemical separation of substrate and product. All assays for the biochemical HTS were initially run in duplicate at a single concentration (10 uM for CYP450 assays and 25 uM for all others). Assay-chemical combinations meeting a pre-defined threshold (e.g., 30% inhibition and other criteria defined below) were then run in singleton concentration-response format with maximum concentration of 20 uM for CYPs and 50 uM for all others. Each assay was run with positive and negative controls, and concurrent controls on every plate. The follow-up (secondary) screen tested active chemical-pairs in concentration series, as well as a few additional assays not tested in the primary screen, some selected negative inactives, and several cases re-run in the concentration series for confirmatory purposes.
Take `S=C([S-])NCCNC(=S)[S-].[Mn+2]`: the AC50 is 19.4 µM (active). Still for that read-out and setting: the figure for `CN(C)[C@@H]1C(=O)C(C(N)=O)=C(O)[C@@]2(O)C(=O)C3=C(O)c4c(O)cccc4[C@@](C)(O)[C@H]3[C@H](O)[C@@H]12` is 36.4 µM (active). With `CO/C=C(/C(=O)OC)c1ccccc1Oc1cc(Oc2ccccc2C#N)ncn1`, the outcome was inactive. As to `S=C(S)NCCNC(=S)S.[Mn+2].[S-]C([S-])=NCCN=C([S-])[S-].[Zn+2]`, the AC50 was 9.19 µM (active). For the compound `O=S(=O)(O)C(F)(F)C(F)(F)C(F)(F)C(F)(F)C(F)(F)C(F)(F)C(F)(F)C(F)(F)F`, the AC50 is 21.1 µM (active). As for `Nc1nc(N)nc(NC2CC2)n1`, the compound was classed as inactive. Take `O=C(Nc1ccc([N+](=O)[O-])cc1Cl)c1cc(Cl)ccc1O`: the result was inactive.

With `N#CSCSC#N`, the compound was classed as inactive.

As to `O=C(O)C1(C(=O)Nc2ccc(Cl)cc2Cl)CC1`, the AC50 is 8.67 µM (active).
